# Reference: PubChem BioAssay (Tox21)
# “And” between values parts separate entries of the source, which are not always exact repeats. Equal values may be shown once. A number with no mark means an inactive call. Inconclusive results are not listed. Entries that show only a call come without a potency. The source made the active and inactive calls. Calls come from the whole dose curve. Non-standard residues stand in square brackets, D forms with d. Residues, ends and D or L forms follow the SMILES beside them. pGlu = O=C1CC[C@@H](C(=O)O)N1
# How the values were obtained:
# [1] = biological target: Acetylcholinesterase (Homo sapiens) (UniProt P22303); test: Acetylcholinesterase (AChE) small molecule antagonists: colormetric cell-based qHTS assay (AID 1347395); note: nearly all actives have a fitted effect of over 30% in size
# Sequence of Acetylcholinesterase (Homo sapiens) (P22303 whole entry, looked up): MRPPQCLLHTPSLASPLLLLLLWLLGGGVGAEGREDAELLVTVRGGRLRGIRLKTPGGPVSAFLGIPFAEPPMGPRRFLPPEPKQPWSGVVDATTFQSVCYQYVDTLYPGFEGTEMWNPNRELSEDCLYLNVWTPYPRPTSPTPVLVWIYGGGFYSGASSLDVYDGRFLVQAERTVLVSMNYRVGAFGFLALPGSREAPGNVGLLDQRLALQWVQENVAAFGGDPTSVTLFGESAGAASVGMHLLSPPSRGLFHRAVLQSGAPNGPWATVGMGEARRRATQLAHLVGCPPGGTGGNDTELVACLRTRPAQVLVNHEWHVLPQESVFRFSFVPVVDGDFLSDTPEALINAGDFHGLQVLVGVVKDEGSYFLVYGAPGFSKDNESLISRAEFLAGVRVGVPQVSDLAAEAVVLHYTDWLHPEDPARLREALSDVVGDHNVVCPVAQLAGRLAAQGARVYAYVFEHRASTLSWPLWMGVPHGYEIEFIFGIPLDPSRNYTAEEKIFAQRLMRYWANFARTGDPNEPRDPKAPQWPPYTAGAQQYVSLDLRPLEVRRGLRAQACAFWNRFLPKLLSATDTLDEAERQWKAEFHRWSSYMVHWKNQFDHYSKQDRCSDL
# Procedure, shortened: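 SH-SY5Y cells attached overnight, exposed to compound 30 min at 37 C, then given DTNB/acetylthiocholine; after 90 min at 37 C, colorimetric thiocholine read gives cellular AChE activity.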
# [2] = biological target: Acetylcholinesterase (Homo sapiens) (UniProt P22303); test: Acetylcholinesterase (AChE) small molecule antagonists: fluorescence cell-based qHTS assay (AID 1347398); conditions: Potency: AChE activity; outcome: AChE activity; note: nearly all actives have a fitted effect of over 50% in size; note: potency is the fitted concentration of half-maximal effect
# Procedure, shortened: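 Read-out is Thiolite Green fluorescence at Ex/Em = 490/520 nm, formed by reaction with thiocholine released when cellular AChE in SH-SY5Y cells hydrolyzes acetylthiocholine. Compounds were preincubated 30 min at 37 C before substrate.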
# [3] = biological target: Acetylcholinesterase (Homo sapiens) (UniProt P22303); test: Acetylcholinesterase (AChE) small molecule antagonists: enzyme-based qHTS assay with human liver microsomes (AID 1347399); conditions: Potency: qHTS inhibition; outcome: qHTS inhibition; note: nearly all actives have a fitted effect of over 60% in size
# Procedure, shortened: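 Recombinant human AChE (50 mU/mL in the enzyme mix) and human liver microsomes (0.25 mg/mL final) were preincubated with compound and NADPH (0.25 mg/mL final) for 30 min at 37 C. Acetylthiocholine/DTNB was then added; thiocholine was read colorimetrically after 10 min at room temperature.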
# [4] = biological target: Acetylcholinesterase (Homo sapiens) (UniProt P22303); test: Acetylcholinesterase (AChE) small molecule antagonists: enzyme-based qHTS assay (AID 1347397); conditions: Potency: AChE enzyme activity inhibition; outcome: AChE enzyme activity inhibition; note: nearly all actives have a fitted effect of over 55% in size; note: potency is the fitted concentration of half-maximal effect
# Procedure, shortened: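 rhAChE 50 mU/mL (dispensed) + cpd or DMSO, 30 min RT; add DTNB/acetylthiocholine cocktail, 10 min RT; colorimetric thiocholine readout. qHTS, 1536-well format.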
compound,measurement,setting,value
CC1CCC2CC1C2(C)C (centres undefined),Potency,[1],inactive
same,Potency,[2],inactive
same,Potency,[3],inactive
NC(N)=NCCC[C@H](N)C(=O)O,"activity change, negative = inhibition",[4],-0.554% [at 10.5 µM]
same,"activity change, negative = inhibition",[2],6.4% [at 10.5 µM]
same,"activity change, negative = inhibition",[3],-0.0087% [at 10.5 µM]
CN(C)CCCN1c2ccccc2Sc2ccc(C(F)(F)F)cc21,Potency,[4],inactive
same,Potency,[2],inactive
CCCCCCCC/C=C\CCCCCCCC(=O)OCCOC(=O)CCCCCCC/C=C\CCCCCCCC,Potency,[4],inactive
same,Potency,[2],inactive
same,Potency,[3],inactive
O=C(O)Cc1ccc(-c2ccccc2)cc1,Potency,[1],inactive
same,Potency,[2],inactive
same,Potency,[3],inactive
Cc1cc(C)c(C)c(C)c1,Potency,[1],inactive
same,Potency,[2],inactive
same,Potency,[3],inactive
COCCOCCOCCOCCO,Potency,[1],inactive
same,Potency,[2],inactive
same,Potency,[3],inactive
CCCCCCCCCCCCc1ccccc1O,Potency,[1],inactive
same,Potency,[2],inactive
same,Potency,[3],inactive
CC(C)CCOC(=O)c1ccccc1,Potency,[1],inactive
same,Potency,[2],inactive
same,Potency,[3],inactive
CN1CCN(c2c(F)cc3c(=O)c(C(=O)O)cn(CCF)c3c2F)CC1,Potency,[1],inactive
same,Potency,[2],inactive
same,Potency,[3],inactive
C=CC(=O)Nc1cc2c(Nc3ccc(F)c(Cl)c3)ncnc2cc1OCCCN1CCOCC1,Potency,[1],inactive
same,Potency,[2],inactive
same,Potency,[3],inactive
NC(=O)C(=O)N/N=C/c1ccc([N+](=O)[O-])o1,Potency,[1],inactive
same,Potency,[2],inactive
same,Potency,[3],inactive
CC(=O)CCC(C)C,Potency,[1],inactive
same,Potency,[2],inactive
same,Potency,[3],inactive
N[C@H]1C(O)O[C@H](CO)[C@H](O)[C@@H]1O (some centres undefined),Potency,[4],inactive
same,Potency,[2],inactive
same,Potency,[3],inactive
BrC1CCC(Br)C(Br)CCC(Br)C(Br)CCC1Br (centres undefined),Potency,[1],inactive
same,Potency,[3],inactive
C=C(C)C(=O)OCC(C)C,Potency,[1],inactive
same,Potency,[2],inactive
same,Potency,[3],inactive
CCn1c2ccccc2c2cc([N+](=O)[O-])ccc21,Potency,[1],inactive
same,Potency,[2],inactive
same,Potency,[3],inactive
CC1=NC(C)OC1C (centres undefined),Potency,[4],inactive
same,Potency,[2],inactive
same,Potency,[3],inactive
COc1ccc(C(=O)c2ccccc2)c(O)c1,Potency,[4],inactive
same,Potency,[2],inactive
same,Potency,[3],inactive
CO[Si](CCCOCC1CO1)(OC)OC (centres undefined),Potency,[4],inactive
same,Potency,[2],inactive
same,Potency,[3],inactive
COc1ccc(CCN(C)CCCN2CCc3cc(OC)c(OC)cc3CC2=O)cc1OC,Potency,[4],inactive
same,Potency,[2],inactive
same,Potency,[3],inactive
Cc1c2ccccc2c(C)c2c1ccc1ccccc12,Potency,[4],inactive
same,Potency,[2],inactive
same,Potency,[3],inactive
O=C(CS)Nc1ccccc1,Potency,[4],inactive
same,Potency,[2],inactive
same,Potency,[3],inactive
C[C@]12CCC(=O)C=C1CC[C@@H]1[C@@H]2CC[C@@]2(C)[C@H]1CC[C@]2(O)C(=O)CO,Potency,[4],inactive
same,Potency,[2],inactive
same,Potency,[3],inactive
CN(C)c1ccc(C(=C2C=CC(=[N+](C)C)C=C2)c2ccc(N(C)C)cc2)cc1,Potency,[4],25.1 µM (active) and 35.6 µM (active) and 30.9 µM (active)
same,Potency,[2],19.9 µM (active) and 44.8 µM (active) and 15.5 µM (active)
same,Potency,[3],inactive
FC(F)(Cl)C(F)(Cl)Cl,Potency,[4],inactive
same,Potency,[2],inactive
same,Potency,[3],inactive
Nc1ccn([C@@H]2O[C@H](CO)[C@@H](O)[C@@H]2O)c(=O)n1,Potency,[4],inactive
same,Potency,[2],inactive
same,Potency,[3],inactive
C[C@]12CC[C@H]3[C@@H](CCC4=CC(=O)CC[C@@]43C)[C@@H]1CC[C@@H]2C(=O)CO,Potency,[4],inactive
same,Potency,[2],inactive
same,Potency,[3],inactive
Nc1nc(-c2ccc([N+](=O)[O-])cc2)cs1,Potency,[4],inactive
same,Potency,[2],inactive
same,Potency,[3],inactive
CCCCCCCCCCCC[N+](C)(C)CCCS(=O)(=O)[O-],Potency,[4],inactive
same,Potency,[2],inactive
same,Potency,[3],inactive
CC(=O)CC(C)=O,Potency,[4],inactive
same,Potency,[2],inactive
same,Potency,[3],inactive
OC/C(Br)=C(\Br)CO,Potency,[4],inactive
same,Potency,[2],inactive
same,Potency,[3],inactive
O=C(Nc1ccccc1)c1cc([N+](=O)[O-])ccc1Cl,Potency,[4],inactive
same,Potency,[2],inactive
same,Potency,[3],inactive
CCNC(=O)[C@@H]1CCCN1C(=O)[C@H](CCCN=C(N)N)NC(=O)[C@H](CC(C)C)NC(=O)CNC(=O)[C@H](Cc1ccc(O)cc1)NC(=O)[C@H](CO)NC(=O)[C@H](Cc1c[nH]c2ccccc12)NC(=O)[C@H](Cc1cnc[nH]1)NC(=O)[C@@H]1CCC(=O)N1 ([pGlu]HWSYGLRP-NHEt),Potency,[4],inactive
same,Potency,[2],inactive
same,Potency,[3],inactive
C#CC(C)(CC)OC(=O)c1ccccc1C(=O)O (centres undefined),Potency,[4],inactive
same,Potency,[2],inactive
same,Potency,[3],inactive
CC(=O)Nc1ccc(C(=O)CCl)cc1,Potency,[4],inactive
same,Potency,[2],inactive
same,Potency,[3],inactive
CC[C@]12CCCN3CCc4c(n(c5ccccc45)C(=O)C1)[C@@H]32,Potency,[4],inactive
same,Potency,[2],inactive
same,Potency,[3],inactive
